Results reported in PubChem BioAssay AID602313 (National Center for Advancing Translational Sciences (NCATS), 2012).
In all, about 390,000 compounds went through this assay and about 760 (0.19%) were called active. Where a call stands in place of a potency, no number is given. Another 3% or so got no clear call; they are omitted. This is one part of a sample in which actives are shown more often than they occur. Calls come from the whole dose curve; as a rule, active = well fitted inhibition curve with a large enough effect; inconclusive = small, poorly fitted or top-dose-only effect; inactive = flat fitted curve, though single readings scatter.

Assay: qHTS for Inhibitors of Vif-A3F Interactions: qHTS; note: nearly all actives have a fitted effect of over 65% in size
Details: HeLa A3F-eYFP + Vif (tagged APOBEC3F with the HIV-1 protein that degrades it), YFP fluorescence increase; series mostly up to 46.1 µM
In short: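 Fluorescence increase (Ex 488/Em 500-530) after overnight compound treatment at 37 deg C flags inhibition of Vif-driven A3F-eYFP loss in stable HeLa A3F-eYFP/Vif cells seeded overnight beforehand.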
Potency is the fitted concentration of half-maximal effect.

Structure (SMILES)	Potency
O=C(OCc1nc2ccccc2[nH]1)C1CCCCC1	inactive
Cc1ccc(N2CC(C(=O)Nc3ccc(N(C)C)cc3)CC2=O)cc1Cl (stereo unspecified)	inactive
CCOC(=O)c1cc(-c2ccccc2)n(-c2cccc(C(=O)Nc3cc(OC)cc(OC)c3)c2)c1C	inactive
O=C(CSc1oc(-c2ccco2)nc1S(=O)(=O)c1ccccc1)c1ccc(Cl)cc1	inactive
Cc1cccn2c(=O)c(C(=O)NC(C)c3ccccc3)cnc12 (stereo unspecified)	inactive
Cc1cc(C)c2oc(-c3cccc(NC(=O)c4cccc(F)c4)c3C)nc2c1	inactive
Cc1ccc(S(=O)(=O)N(CC(=O)Nc2ccc(Cl)cc2Cl)c2ccccc2C)cc1	inactive
O=C(NCCc1csc(-c2ccc(C(F)(F)F)cc2)n1)C(=O)Nc1ccc(F)c(Cl)c1	inactive
COc1ccccc1NC(=O)CN1C(=O)c2ccccc2Sc2ccc(C(=O)N3CCCC3)cc21	inactive
CCCn1c(=N)c(C(=O)NCc2ccccc2)cc2c(=O)n3cccc(C)c3nc21	inactive
CCCCn1c(=O)c2oc3ccccc3c2n(CC(=O)Nc2ccccc2OC)c1=O	inactive
CCCCn1c(N)c(N(CC(C)C)C(=O)c2ccc(Br)o2)c(=O)[nH]c1=O	inactive
CCOCCCNC(=O)c1c(NC(=O)Cc2coc3ccc(C)cc23)sc2c1CCC2	inactive
CC1Cn2c(nnc2-c2cccs2)S1 (stereo unspecified)	inactive
CCCCn1c(N)c(N(CCC(C)C)C(=O)c2ccc([N+](=O)[O-])o2)c(=O)[nH]c1=O	10 µM (active)
CCOc1ccc(CNC(=O)C2CCCN(S(=O)(=O)N(CC)c3ccc(OCC)cc3)C2)cc1 (stereo unspecified)	inactive

Structure (SMILES)	Potency
COc1ccc(NC(=O)CSc2nnc(-c3nnn(-c4ccc(F)cc4)c3C)o2)cc1	inactive
Cc1ccccc1C1CC(c2cccs2)=NN1S(C)(=O)=O (stereo unspecified)	17.8 µM (active)
Cc1ccc(CSCC(=O)N(C)CC(=O)Nc2cccc(F)c2)cc1	inactive
CCCCn1c(N)c(N(CCC(C)C)C(=O)c2ccc(COc3ccccc3)o2)c(=O)[nH]c1=O	inactive
O=C(COc1ccccc1F)Nc1ccc(C(=O)OCc2cc(=O)n3nc(C4CC4)sc3n2)cc1	inactive
Cn1c(SCC(=O)N2CCCc3ccccc32)nc2ccccc2c1=O	inactive
CCN(CC)C(=O)CSc1nc2cc3c(cc2c(=O)n1CCCC(=O)NCc1ccc2c(c1)OCO2)OCO3	inactive
COc1cc(OC)c(OC)cc1/C=C/c1nc2ccccc2c(=O)n1-c1ccc(Br)c(C)c1	inactive
CC(OC(=O)CN1C(=O)C2CCCCC2C1=O)C(=O)Nc1ncc(Cl)cc1Cl (stereo unspecified)	inactive
Cc1oc2ncn(CC(C)C)c(=O)c2c1C(=O)N1CCN(c2ccccc2F)CC1	inactive
Cc1[nH]c2ccccc2c1C(c1ccccc1)c1cccs1 (stereo unspecified)	inactive
O=C(C[n+]1ccc2c(c1)nnn2-c1ccccc1)c1ccc(Cl)cc1	inactive
O=C(NC1CC(=O)N(c2ccccc2)C1)c1ccco1 (stereo unspecified)	inactive
Cc1ccc(N=Cc2c(O)n(-c3nccs3)c(=O)c3ccccc23)c(C)c1	25.1 µM (active)
COc1cc(NC(=O)Cn2c(=O)n(Cc3ccco3)c(=O)c3oc4ccccc4c32)cc(OC)c1	inactive
